# Reference: ChEMBL document CHEMBL4513149, “CO-ADD screening of MMV (CH) - MMV compounds” (2021)
# Potency and affinity values are given separately.
# Assays:
# Staphylococcus aureus = conditions: Concentration 20 uM; ASSAY_TEST Inhibition of Bacterial Growth; detection method Absorption (OD600); MEDIA CAMHB; plate type 384well; NBS; CORNING #3640; time 18 hr
# Escherichia coli = conditions: Concentration 20 uM; ASSAY_TEST Inhibition of Bacterial Growth; detection method Absorption (OD600); MEDIA CAMHB; plate type 384well; NBS; CORNING #3640; time 18 hr
Compound,Inhibition (Staphylococcus aureus),Inhibition (Escherichia coli)
CC(C)n1nc(-c2cc3c(Cl)cccc3[nH]2)c2c(N)ncnc21,11.03%,4.95%
CC(C)(C)c1cc(C(=O)Nc2cccnc2)cc(C(=O)Nc2cccnc2)c1,15.23%,6.88%
CN1CCCN(C(c2ccccc2)c2ccc(Cl)cc2)CC1 (stereo not given) [HOMOCHLORCYCLIZINE],14.31%,4.77%
Cc1cc(Nc2ccc(C(F)(F)F)cc2)n2ccnc2n1,20.89%,9.89%
CCC(NC(=O)c1ccccc1NC(=O)c1ccc(C)cc1)C(=O)OC (stereo not given),17.84%,3.87%
CC(=O)Nc1ccc(-c2noc(CC3CCCN(Cc4cccc(F)c4C)C3)n2)cc1 (stereo not given),14.07%,3.97%
CCCc1ccc(S(=O)(=O)Nc2ccc(CN3CCN(CC4CC4)CC3)cc2)cc1,18.92%,6.87%
N#CCN(CCCCN1CCN(c2ccc(F)cc2)CC1)C(=O)OCc1ccccc1,23.36%,7.95%
COCC(C)NC(=O)CSc1ncnc2sc(-c3ccccc3)cc12 (stereo not given),19.45%,9.3%
CN1CCN(S(=O)(=O)c2ccc(-c3ccc4c(Nc5ccc6nn[nH]c6c5)ccnc4c3)cc2)CC1,10.46%,-0.24%
COc1cncc(-c2cncc(N3CCN(c4ccncc4)CC3)n2)c1,18.85%,13.61%
COc1ccc(-c2onc(C(F)(F)F)c2-c2ccc(Cl)cc2)c(O)c1,22.97%,5.79%
Cc1ccc2[nH]c(C3CCCNC3)c(-c3ccncc3)c2c1.Cl.Cl (stereo not given),42.59%,2.54%
Nc1ncc(Br)cc1-c1nc2cc(Cl)cnc2[nH]1,26.53%,12.85%
COc1ccccc1CNC(=O)c1cc(C2CC2)nc2c1cnn2C(C)C,13.79%,-2.58%
Cc1cc(Cl)c(S(=O)(=O)N2CCCC2)cc1OCC(=O)NC1CCCCC1,7.56%,0.73%
CCc1ccc(S(=O)(=O)Nc2cc(CN3CCN(CCC(C)C)CC3)ccc2C)cc1,21.02%,13.04%
CC(C)(C)n1nc(Cc2ccc(F)c(Cl)c2)c2c(N)ncnc21,12.68%,11.38%
O=C(Cn1ccnc1[N+](=O)[O-])NCc1ccccc1 [BENZNIDAZOLE],21.81%,9.92%
COc1cccc(CC(=O)N2CCC(n3c(C)nc4ccc(F)cc43)CC2)c1,21.64%,9.91%
CCc1cc(=O)n(C)c(SC(C)C(=O)Nc2ccc(F)cc2)n1 (stereo not given),4.54%,4.12%
Nc1ncnc2[nH]nc(Cc3cccc4ccccc34)c12,12.91%,7.05%
CCNC(=O)C(C)Nc1nc(-c2cccnc2)nc2sc(C)c(C)c12 (stereo not given),4.74%,10.74%
Nc1nc(N)c2c3c(sc2n1)CN(Cc1ccccc1)CC3,15.72%,6.81%
CS(=O)(=O)N1CCC(CCn2nc(Cc3cccc4ccccc34)c3c(N)ncnc32)CC1,11.8%,-2.01%

Compound,Inhibition (Staphylococcus aureus),Inhibition (Escherichia coli)
O=C(Nc1cccc(Cl)c1)c1cnc(N2CCN(c3ccncc3)CC2)c(Cl)c1,19.29%,6.8%
NCC(=O)N1CCn2c(nc(-c3ccccc3)c2Nc2ccc3c(c2)OCO3)C1,11.35%,-1.15%
Brc1c(-c2ccc3c(c2)OCO3)nc2ncccn12,14.85%,5.08%
O=C(c1ccc(F)cc1)N(CCNc1ccccc1)c1ccccc1,14.62%,8.4%
CCC(Sc1nc2ccccc2o1)C(=O)Nc1nccs1 (stereo not given),18.2%,11.9%
Cc1cc(OCC(=O)Nc2ccc(C(C)C)cc2)n(C)c(=O)c1C#N,7.07%,14.16%
Cl.Cn1ccnc1CNCCS(=O)(=O)c1cccc(Nc2ccc(-c3cccc(F)c3)cn2)c1,24.8%,8.19%
CN(C)c1cc(NC(=O)Nc2ccccc2)c2ccccc2n1,12.79%,6.08%
CCS(=O)(=O)N(Cc1ccco1)Cc1cc2ccc(C)cc2nc1O,9.79%,-2.16%
N=C(N)c1ccc(-c2cc(-c3ccccc3)on2)cc1,23.63%,12.9%
C[C@H](C(N)=O)N1CCCC[C@@H]1c1ccc(OCc2cccc(F)c2)cc1,12.73%,2.14%
Cc1cc2nc(NC(=O)C(C)(C)C)nc(Cl)c2n1Cc1ccc(Cl)cc1,7.77%,0.73%
CC(=O)O.CC(=O)O.Nc1ncnc2c1ncn2[C@@H]1O[C@H](COS(=O)(=O)NC(=O)c2ccccc2O)[C@@H](O)[C@H]1O,15.68%,5.07%
O=C(Nc1nnc(S)s1)c1cc(Br)ccc1Cl,0.16%,4.27%
Cl.O=C(Nc1ccc(N2CCNCC2)nc1)c1oc(-c2ccccc2)nc1C(F)(F)F,15.48%,0.64%
COc1ccccc1OCCCCn1c(C2CC2)nc2ccccc21,12.87%,4.8%
COC(=O)c1ccc(F)cc1NS(=O)(=O)c1cccc(-c2cnn(Cc3ccccc3)c2)c1,11.02%,13.23%
C[C@H](C(N)=O)N1CCCC[C@H]1c1ccc(OCc2cccc(F)c2)cc1,21.57%,11.68%
NCCC(O)C(=O)N[C@@H]1C[C@H](N)[C@@H](OC2O[C@H](CN)[C@@H](O)[C@H](O)[C@H]2O)[C@H](O)C1OC1O[C@H](CO)[C@@H](O)[C@H](N)[C@H]1O.O=S(=O)(O)O.O=S(=O)(O)O (stereo not given in full),14.32%,11.24%
COc1nc2ccc(Br)cc2cc1[C@@H](c1ccccc1)[C@@](O)(CCN(C)C)c1cccc2ccccc12.O=C(O)C(F)(F)F,17.15%,2.08%
CCC(Sc1nc2ccccc2o1)C(=O)Nc1nnc(C)s1 (stereo not given),-13.91%,-8.34%
Cc1ccc(NC(=O)CC2COc3ccccc3O2)cc1Cl (stereo not given),15.28%,6.03%
COc1ccc(N(CCc2cccc(C)n2)C(C)=O)cc1,18.62%,6.06%
O=C(NCc1nnc2n1CCCCC2)c1ccc(-c2ccc(F)cc2)o1,15.64%,7.05%
COC(=O)c1c(NC(=O)c2cc3ccccc3oc2=O)sc2c1CCN(Cc1ccccc1)C2,19.04%,12.69%

Compound,Inhibition (Staphylococcus aureus),Inhibition (Escherichia coli)
O=C(NC1CC1)c1ccc(N2CCC(Cc3ccccc3)CC2)nc1,20.17%,11.23%
O=C(OCc1ccccc1)N1CCC(c2cc(-c3ccncc3)c(-c3ccc(F)cc3)[nH]2)CC1,3.21%,4.05%
Cc1ccccc1CN1CCC(O)(c2ccc(Cl)c(C(F)(F)F)c2)CC1,17.37%,4.77%
O=C(c1ccc(NCCO)cc1)C1C[C@H]1c1ccc(Cl)cc1 (stereo not given in full),8.07%,-0.72%
NC(=O)c1cc(-c2ccsc2)ccc1OCCOc1ccccc1,14.87%,5.41%
CCOc1ccccc1C(=O)Nc1cccc(-c2nc3ncccn3c2C)c1,2.54%,10.22%
CNc1snc(C)c1C(=O)NCCOc1ccc(OC)cc1,18.31%,5.8%
COc1ccc2nc(C)cc(OCC(=O)Nc3ccccc3OC)c2c1,18.5%,13.22%
COc1cccc(OCC(=O)c2ccc(Br)cc2)c1,-13.25%,-7.45%
c1coc(CNc2nc(N3CCCCC3)nc3ccccc23)c1,13.52%,5.17%
Cc1cc2ccccc2n1CC(=O)N1CC(C(=O)N2CCCCC2)Oc2ccccc21 (stereo not given),16.51%,10.52%
CC(C)(CN)c1nc(-c2ccc(Cl)c(O)c2)c(-c2ccnc(N)n2)[nH]1.O=C(O)C(F)(F)F.O=C(O)C(F)(F)F,18.2%,12.46%
Cl.c1ccc(C[C@@H]2CN(c3nccc(Oc4ccc(-n5ccnc5)cc4)n3)CCN2)cc1,21.29%,8.76%
COc1ccc2nc(C)cc(OCC(=O)NCc3ccccc3)c2c1,12.19%,7.22%
COc1ccc(C2CC(c3cccs3)=NN2C(=O)c2ccco2)cc1OC (stereo not given),19.66%,11.75%
Cc1cc(C)nc(-n2nc(C)cc2Nc2ccccc2)n1,9.46%,5.87%
COc1cc(C2=NCCN2)ccc1-c1cn(-c2cccc(C3=NCCN3)c2)nn1,19.96%,14.41%
CC1CCCCN1C(=O)NCCc1coc(-c2ccc(F)cc2)n1 (stereo not given),23.75%,7.62%
Cc1cc(C(=O)Nc2cnn(Cc3ccc(Cl)cc3Cl)c2)no1,4.82%,8.52%
COc1cc(Br)cc2cc(C(=O)Nc3cccc(C(F)(F)F)c3)c(=O)oc12,7.48%,1.89%
COc1ccc(Oc2ccc([C@@H](C)N(C)c3ncc4c(N)nc(N)nc4n3)cc2)cc1,53.21%,13.92%
Cc1cc(Cl)ccc1NC(=O)CCc1ccc(S(=O)(=O)NCC(C)C)cc1,6.84%,9.61%
CC1CC1C(=O)NC1CCN(CC2(c3ccccc3)CCCCC2)CC1 (stereo not given),14.54%,6.55%
CCc1nc2ccc(Cl)cn2c1C(=O)NCc1ccc(N2CCC(c3ccc(OC(F)(F)F)cc3)CC2)cc1 [TELACEBEC],17.2%,13.17%
COc1ccc(CN2CCOc3ccc(C(C)(O)CN(C)C)cc3C2)cc1C (stereo not given),19.53%,9.29%
